These results are taken from PubChem BioAssay AID1347076 (National Center for Advancing Translational Sciences (NCATS), 2019).

Molecules are shown by their SMILES. The whole screen tested about 400,000 compounds, of which about 13,000 (3.2%) were called active. A call without a number means that no potency is given here. Another 18% or so got no clear call; they are omitted. Calls come from the whole dose curve; as a rule, active = well fitted cell-killing curve with a large enough effect; inconclusive = small, poorly fitted or top-dose-only effect, or effect the other way; inactive = flat fitted curve, though single readings scatter. The full list was thinned out, with actives kept by preference.
Potency is the fitted concentration of half-maximal effect.

This assay is described as follows: qHTS assay for MDR1-selective chemotherapeutics: Primary screen using the drug-selected MDR subline cells KB-V1. Note: nearly all actives have a fitted effect of over 60% in size. The conditions noted are these: KB-V1 MDR cells viability, CellTiter-Glo, 72 h; series mostly up to 46.1 µM. In outline: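 Luminescent ATP read-out (CellTiter-Glo, 10 min) measures survival of drug-selected KB-V1 MDR cells after 72 h, 37 degrees C compound exposure. Medium: phenol-red-free DMEM, 10% FBS. Values from fitted concentration-response curves.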
Take `CCSc1nnc(-c2cc3c(s2)-c2ccccc2CC3)o1`: the Potency entry is “inactive”.
Under `CC1(C(=O)NS(=O)(=O)c2ccc(Cl)cc2)CCN1C(=O)CC1CCCC1` (stereo unspecified) stands “inactive”.
As for `Cc1cccc(C)c1NC(=O)C(c1cccc(F)c1)N1CCN(C)CC1` (stereo unspecified), the entry is “inactive”; as for `Cc1ccc(Oc2cc(NC(=O)CCCn3nc(C)c([N+](=O)[O-])c3C)cc([N+](=O)[O-])c2)cc1`, 10.3 µM (active).
Under `NC(=O)c1c(NC(=O)CSc2nnc(-c3ccco3)n2N)sc2c1CCCC2` stands “inactive”.
`Oc1c(CN2CCN(c3ccc(F)cc3)CC2)cc(Cl)c2cccnc12`: the Potency was 5.17 µM (active).
As for `CCN(CC)CCN(C)C(c1ccnc2ccccc12)c1nnnn1-c1ccc2c(c1)OCCO2` (stereo unspecified), the entry is “inactive”; as for `CCCS(=O)(=O)NC(=O)C1(C)CCCN(C(=O)c2cccs2)C1` (stereo unspecified), “inactive”; as for `Cc1cc(OCCCN2CCN(Cc3ccccc3)CC2)ccc1[N+](=O)[O-]`, “inactive”.
Under `CC(=O)c1c(Nc2ccccc2)sc(C(=O)c2ccccc2)c1C` stands 3.66 µM (active).
As for `O=C1C(Sc2cccc(F)c2)=C[C@@]2(O)CC[C@@H](O)[C@]1(Sc1cccc(F)c1)[C@H]2O`, the entry is “inactive”; as for `CC(Oc1ccc(Br)cc1)C(=O)NC1CCCCCC1` (stereo unspecified), “inactive”.
As for `CCCc1c(C)nc2scc(-c3ccc(Cl)cc3)n2c1=O`, the Potency result is “inactive”.
Regarding `Cc1ccc(Nc2c3c(nc4ccccc24)CCC3)cc1`, the Potency was 5.8 µM (active).
`O=S1(=O)CC(N2CCN(Cc3ccccc3F)CC2)CN1Cc1cn(Cc2ccccc2)nn1` (stereo unspecified): the Potency result is “inactive”.
As for `Cc1cc([N+](=O)[O-])ccc1NCc1cccc([N+](=O)[O-])c1`, the entry is “inactive”; as for `Cc1ccc(NC(=O)Cn2nnc(C(=O)NCc3ccco3)c2N)c(C)c1`, “inactive”; as for `Cc1ccc(C(=O)OCC(=O)N2CCCCCC2)cc1S(=O)(=O)N1CCOCC1`, 14.6 µM (active).
Under `O=S(=O)(Nc1ccc2nc(N3CCOCC3)sc2c1)c1ccccc1` stands “inactive”; under `COC(=O)c1cc(Oc2ccc(S(=O)(=O)N3CCOCC3)cc2[N+](=O)[O-])cc(C(=O)OC)c1`, “inactive”.
Under `COc1ccc(-c2c(C)c3ccc(O)c(CN4CCN(C)CC4)c3oc2=O)cc1OC` stands “inactive”; under `COc1ccc(CCNC(=O)C2CCCN(Cc3nc(-c4cccc(Cl)c4)oc3C)C2)cc1OC` (stereo unspecified), 5.8 µM (active).
For the compound `O=[N+]([O-])c1ccc(NCCCN2CCOCC2)c(Cl)c1`, the Potency entry was “inactive”.
Under `COc1cccc(C(=O)Nc2nc3ccc(S(C)(=O)=O)cc3s2)c1` stands “inactive”.
As for `Cc1nc(SCC(=O)N2CC(=O)Nc3ccccc32)c2c(C)c(C)sc2n1`, the entry is “inactive”; as for `COc1ccc(S(=O)(=O)N2CCC(C(=O)N3CCc4ccccc4C3)CC2)cc1OC`, 13 µM (active).
On to `Cc1nc(C(F)(F)F)ccc1C(=O)N1CCC1(C)C(=O)NS(=O)(=O)c1ccc(F)cc1F` (stereo unspecified), for which the Potency entry is “inactive”.
For `CCOC(=O)[C@]12CCC=C1N(Cc1ccccc1)C(=O)[C@H](CC(=O)N1CCCC1)C2`, the Potency entry was “inactive”.
As for `O=C1NC[C@@H](CCCCN2CCN(CCc3ccc(O)cc3)C(=O)C2=O)N(CC2CCCCC2)C1=O`, the entry is “inactive”.
Regarding `Nc1cccc(OCCCCCOc2cccc(N)c2)c1`, the Potency entry is “inactive”.
As for `CC(=O)NC1=NN(C(C)=O)C(C)(CCS(=O)(=O)c2ccc(Cl)c(Cl)c2)S1` (stereo unspecified), the entry is “inactive”; as for `Cc1ccc(C(=O)c2coc3ccc(O)c(CN(C)C)c23)cc1`, “inactive”; as for `CCCC(C(=O)n1nc(C)cc1C)C(NS(=O)(=O)c1ccc(C)cc1)c1ccccc1` (stereo unspecified), 23.1 µM (active).
As for `Cn1c(=O)n(CCc2ccccc2)c(=O)c2c1nc1n2CCCN1c1ccccc1`, the entry is “inactive”; as for `CCOC(=O)[C@]12CCCC=C1N(Cc1cccc3ccccc13)C(=O)[C@H](CC(=O)NCC13CC4CC(CC(C4)C1)C3)C2`, “inactive”; as for `Cc1c(Cl)cnc(NC(=O)COC(=O)c2ccc(S(=O)(=O)NCc3ccco3)cc2)c1Cl`, “inactive”.
In the case of `Cc1ccc(OCC(=O)NC(C)c2ccccc2)cc1C` (stereo unspecified), the Potency entry is “inactive”.
For `CC(=O)c1ccc(NC(=O)c2sc3nc4n(c(=O)c3c2C)CCCCC4)cc1`, the Potency is 18.4 µM (active).
With `CCCC(=O)Nc1cc(OCC)c(NC(=O)NC2CCCCC2)cc1OCC`, the Potency entry is “inactive”.
Under `COc1ccc(CN(C(=O)c2cccs2)c2nccs2)cc1OC` stands “inactive”; under `CCN(c1ccc2c(c1)OCO2)S(=O)(=O)c1cc(Br)cc2c1N(C(=O)C1CC1)CC2`, 5.17 µM (active); under `Cc1nnc(NC(=O)C(c2ccccc2)c2ccccc2)s1`, “inactive”.
Turning to `CCCCc1nc2ccc(F)cc2cc1C`, the Potency entry is “inactive”.
Under `CCOc1ccc(CCN2C(=S)N([C@@H](CC(C)C)CN3CCC[C@@H]3CN3C(=S)NC[C@@H]3Cc3ccc(O)cc3)C[C@@H]2Cc2ccc(O)cc2)cc1` stands “inactive”.
In the case of `CNC[C@H]1OCc2cnnn2CCCC(=O)N([C@H](C)CO)C[C@@H]1C`, the Potency entry was “inactive”.
Consider `CCCN(CCC)C(=S)Nc1cc(C(=O)OC)ccc1C(=O)OC`, for which the Potency is 20.6 µM (active).
Consider `Cc1ccc(F)cc1NC(=O)CCSc1nc(-c2ccco2)cc(C(F)(F)F)n1`, for which the Potency result is “inactive”.
Under `COCCCN1C(=O)C(CC(=O)NCc2cccs2)CC(C(=O)N2CCOCC2)=C1C` (stereo unspecified) stands “inactive”; under `Cc1ccc(C(=O)NNC(=O)OC(C)(C)C)c(Cl)c1`, “inactive”.
Under `Nc1cc(=O)n(Cc2ccccc2)c(=O)n1Cc1ccccc1` stands 18.4 µM (active); under `Cc1ccc(NC(=S)NC(=O)/C=C/c2ccc(Cl)cc2)cc1`, “inactive”; under `C=CCn1cc(C(=O)NCc2ccc(Cl)cc2)c(=O)c2cc(S(=O)(=O)N(CC)CC)ccc21`, 18.4 µM (active).
Turning to `CCCS(=O)(=O)NC(=O)C1(C)CCCN(C(=O)c2ccnc(Cl)c2)C1` (stereo unspecified), the Potency result was “inactive”.
Consider `COC(=O)c1ccc(CSc2nc3ccccc3c(=O)n2-c2cccc(OC)c2)o1`, for which the Potency entry is “inactive”.
As for `COc1ccc(/C=C(\NC(=O)c2ccc(OC)c(OC)c2)C(=O)NCCc2c[nH]c3ccccc23)cc1`, the entry is “inactive”; as for `Cc1cccc(N2CCN(C(=O)c3cnc(N4CCCC4)nc3C)CC2)c1C`, “inactive”.
Regarding `O=C(OC/C=C/CSc1nnc(-c2cccc3ccccc23)o1)c1ccc(F)cc1`, the Potency entry is “inactive”.
Take `Cc1cccc(C(=O)OCC(=O)Nc2sc3c(c2C#N)CCC3)c1`: the Potency result was “inactive”.
Take `Cc1nnc(NC(=O)CSc2nccn2-c2cccc(C)c2C)s1`: the Potency was 9.2 µM (active).
Under `CCC(C)NC(=O)Cn1nc(C(F)(F)F)c2c1CCC2` (stereo unspecified) stands “inactive”; under `O=C(Nc1nc2ccccc2s1)c1ccc2c(c1)OCO2`, “inactive”.
Under `CC12CCC(C(=O)N(c3cccc(Cl)c3)C1=O)C2(C)C` (stereo unspecified) stands “inactive”; under `O=C(CCl)NNc1nc(-c2ccccc2)c2cc(Cl)ccc2n1`, “inactive”.
Under `O=C(Nc1ccccc1F)c1ccc(Cn2cc(Br)cn2)cc1` stands “inactive”; under `CN(C)S(=O)(=O)c1cccc(NC(=O)Cc2ccsc2)c1`, “inactive”.
For the compound `Cc1ccccc1NC(=O)Cn1cc(C(=O)c2cccs2)c2ccccc21`, the Potency result is “inactive”.
Under `OC[C@@H]1CN(Cc2cccs2)C[C@H](n2cnc3c(NC4CCCC4)ncnc32)O1` stands “inactive”; under `Cc1ccc(N2CCN(C(=S)Nc3cc(C)ccn3)CC2)cc1`, “inactive”.
`O=C(C[C@H]1C[C@@H]2c3cc(NC(=O)C4CCC4)ccc3O[C@@H]2[C@H](CO)O1)NC1CCCCC1`: the Potency result is “inactive”.
Turning to `CCCCN(C(C)=O)c1ccc2c(c1)C1CC2CCN1Cc1ccccc1` (stereo unspecified), the Potency entry is “inactive”.
As for `COc1ccc(-n2c(SC)nc3sc4c(c3c2=O)CCN(C(C)=O)C4)cc1`, the entry is “inactive”.
As for `O=C(c1ccc(S(=O)(=O)c2ccccc2)cc1)N1CCCCCC1`, the Potency entry is “inactive”.
On to `COc1ccc(C2C(=O)N(C3CCCCC3)CC(=O)N2Cc2ccccc2Cl)cc1OC` (stereo unspecified), for which the Potency entry is “inactive”.
For `COc1cc(N=Cc2c(O)[nH]c3ccccc23)cc(OC)c1OC`, the Potency is 4.11 µM (active).
Regarding `c1ccc(CCc2nc(-c3ccncc3)no2)cc1`, the Potency result is “inactive”.
With `CC(C)Oc1ccc(CCC(=O)NNC(=S)NCc2ccccc2)cc1`, the Potency result was “inactive”.
`COc1cc2c(cc1OC)CN(C(=O)c1cc(=O)c3ccccc3o1)CC2`: the Potency is 2.91 µM (active).
As for `CC1(C)Cc2cccc(OCC(=O)NCc3ccccc3)c2O1`, the Potency entry was “inactive”.
As for `CN(C)S(=O)(=O)c1ccc2oc(SCC(=O)Nc3ccccc3F)nc2c1`, the entry is “inactive”.
Turning to `CC(C)c1ccc(NC(=O)Cn2c3ncccc3c(=O)n2-c2ccccc2)cc1`, the Potency result is “inactive”.
As for `Cc1ccc(N2C(=O)S/C(=C/c3cn(C)c4ccccc34)C2=O)cc1`, the entry is “inactive”; as for `COCCn1c(C)cc(C(=O)CSc2ncnc3sc4c(c23)CCC4)c1C`, “inactive”; as for `Oc1ccc(Br)cc1/C=N/Nc1ccccn1`, “inactive”.
As to `COc1ccc(NC(=O)COC(=O)C2COc3ccccc3O2)cc1` (stereo unspecified), the Potency result is “inactive”.
Under `COc1ccc(N(C)S(=O)(=O)c2ccc3c(c2)CC(C)N3C(=O)C2CC2)c(OC)c1` (stereo unspecified) stands 8.2 µM (active); under `Cc1ccc(Nc2c(-c3ccc(C)cc3)nc3cnccn23)cc1`, “inactive”.
On to `Cc1ccc(NC(=O)COC(=O)CN2CCSC2=O)cc1F`, for which the Potency entry is “inactive”.
Under `COCCn1c(SCC(=O)c2cc(C)ccc2C)nc2cc(C(=O)NC3CCCC3)ccc2c1=O` stands “inactive”.
Under `CCc1nc2c(OCCOc3ccccc3)cccn2c1N(C)C(=O)c1cccs1` stands “inactive”.
Take `COc1ccccc1CNC(=O)NCc1noc2ccc(C)cc12`: the Potency entry was “inactive”.
Take `CCCCNC(=O)CSc1nc2ccc(NC(=O)CSc3nnc(COc4ccccc4C)n3C)cc2s1`: the Potency result is “inactive”.
Under `Cc1c(NC(=O)c2cc(=O)c3ccccc3o2)c(=O)n(-c2ccccc2)n1C` stands “inactive”; under `COc1ccc(S(=O)(=O)N2CCN(C(=O)NC3CCCCC3)CC2)cc1`, “inactive”; under `Cc1cccc(C)c1N1CCN(S(=O)(=O)N2CCOCC2)CC1`, 16.4 µM (active).
As to `CC(Nc1ccc(-c2nc(-c3ccco3)no2)cc1[N+](=O)[O-])c1ccccc1` (stereo unspecified), the Potency entry was “inactive”.
Under `CCCC1=Nc2cc(C(=O)NCc3ccco3)ccc2Sc2ccccc21` stands 4.11 µM (active).
